Screening data from PubChem.
Most compounds without a hit are left out; they make up all but 2.8% or so of the library.
PI5P4K alpha inh = PI5P4K alpha (human) kinase inhibition | hit rate 1.2% among 330,000 | P48426 | max response, % | PI5P4Kalpha enzyme, ADP-Glo luminescence, 60 min; stronger effect = lower value; active means max response of -50% or lower; inconclusive means between -30% and -50%; inactive means -30% or higher; further: value at the top dose of about 77 µM; on the % scale 0 is the no-effect control and ±100 the full control effect
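Enzyme plus substrate dispensed, test compounds pinned in, then ATP (5 microM final) added. After 60 min at RT, ADP-Glo reagent 1 for 45 min and reagent 2 for 30 min preceded luminescence imaging.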
Pol kappa inh-1 = DNA polymerase kappa (human) inhibition. Potency, µM (top dose mostly 107 µM), for inactives: at the top dose activity, negative = inhibition, most hits filed as inhibitors. hit rate 0.53% among 400,000. purified Pol kappa, fluorescent DNA synthesis assay, 10 min. Q9UBT6; further: potency means the concentration at half of the fitted maximal effect; on the % scale 0 is the no-effect control and ±100 the full control effect
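10 nM Pol kappa preincubated 15 min at room temperature with compounds, then reaction started with substrate at 50 nM final. Fluorescence read kinetically at 0 and 10 min; buffer-only wells served as negative control.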
Pol beta inh = inhibitors of human DNA polymerase beta | P06746 | Pol beta primer extension/strand displacement, fluorescence kinetic | Potency, µM (top dose mostly 114 µM), for inactives: at the highest dose activity change, negative = inhibition, hits mostly inhibitors | hit rate 1.3% among 340,000; further: potency means the concentration at half of the fitted maximal effect; on the % scale 0 is the no-effect control and ±100 the full control effect
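10 nM enzyme + cpd, 15 min RT; start with substrate 50 nM final; read 0 min and after 10 min RT. Corrected, normalized data; 4-parameter Hill curve fit.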
WRN inhibitor = inhibitors of human WRN helicase; Q14191; hit rate 0.46% among 360,000; Potency, µM (doses to about 114 µM), without a hit: at the top dose activity change, negative = inhibition, usual class: inhibitors; WRN helicase unwinding, fluorescent forked duplex, kinetic; further: potency means the concentration at half of the fitted maximal effect; on the % scale 0 is the no-effect control and ±100 the full control effect; nearly all actives have a fitted effect of over 55% in size
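WRN at 20 nM final preincubated with compound 15 min at room temperature; reaction started with 100 nM fluorophore/quencher forked duplex oligonucleotide and 2 mM ATP final. Unwinding followed kinetically by red fluorescence (ex 525, em 598 nm).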
Pol iota inh = inhibitors of human DNA polymerase iota. Q9UNA4. Pol iota fluorescent replication assay, 10 min. Potency, µM (titrated, usually from 115 µM), without a hit: at the top dose activity, negative = inhibition, most hits filed as inhibitors. hit rate 1% among 390,000; further: potency means the concentration at half of the fitted maximal effect
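Fluorescent replication assay read twice, at 0 min and 10 min after adding 50 nM (final) substrate. Enzyme (10 nM) and compounds were first incubated 15 min at room temperature; enzyme-free buffer wells were negative controls.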
Pol eta inh-1 = DNA polymerase eta (human) inhibition; Q9Y253; recombinant Pol eta, fluorescent DNA replication assay; Potency, µM (top dose mostly 114 µM), for the others: at the top dose activity change, negative = inhibition, usual class: inhibitors; hit rate 1.2% among 390,000; further: potency means the concentration at half of the fitted maximal effect; on the % scale 0 is the no-effect control and ±100 the full control effect
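Pol eta (10 nM) was preincubated with compounds for 15 min at room temperature, after which fluorescent replication substrate (50 nM final) was added to start the reaction. Fluorescence was read kinetically at 0 and 10 min.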
PGK validate = blocks T. brucei phosphoglycerate kinase | shares compounds with Pol kappa inh-1 | TbPGK coupled GAPDH assay, Kinase-Glo luminescence | Potency, µM (doses to about 57.5 µM), without a hit: top-dose activity change, negative = inhibition, usual class: inhibitors | AID 686980 | hit rate 79% among 500; further: potency means the concentration at half of the fitted maximal effect; on the % scale 0 is the no-effect control and ±100 the full control effect; nearly all actives have a fitted effect of over 65% in size
Pol iota confirm = Inhibitors of human DNA polymerase iota, confirmation; shares compounds with Pol kappa inh-1; Pol iota primer extension, TAMRA/BHQ fluorescence; Potency, µM, most hits filed as inhibitors; hit rate 77% among 1,500; further: potency means the concentration at half of the fitted maximal effect
Pol kappa inh-2 = Pol kappa (human) inhibition, cherry-pick confirmation; shares compounds with Pol eta inh-1; purified Pol-kappa, fluorescent strand-displacement substrate; Potency, µM, most hits filed as inhibitors; hit rate 76% among 920; AID 720501; further: potency means the concentration at half of the fitted maximal effect
Pol eta inh-2 = confirmation of human DNA polymerase eta inhibitors. shares compounds with Pol eta inh-1. Pol eta primer extension, TAMRA/BHQ fluorescence, 10 min. Potency, µM, usual class: inhibitors. hit rate 64% among 2,600; further: potency means the concentration at half of the fitted maximal effect
The depositor's hits bear a star; [ ] = another dose, or the depositor's remark. Unless noted, the call rests on the fitted dose curve; in most records, active means well fitted curve in the direction sought with a large enough effect; inconclusive means small, poorly fitted or top-dose-only effect, or another doubt; inactive means no such curve, though single readings can be large; an effect the other way counts as inactive or inconclusive.

Results for O=C(c1ccncc1)N1CCC[C@@]2(CCN(Cc3nccs3)C2)C1 ?
Pol kappa inh-1: -3.7%[60.1 µM]

Results for CC12C=CC(=O)C=C1CCC1C2=CCC2(C)C1CC[C@@H]2C(=O)CN1CCN(c2cc(N3CCCC3)nc(N3CCCC3)n2)CC1 (some centres not stated) ?
Pol kappa inh-1: -15.5%[60.1 µM]

How did CCC(Sc1ccccc1)C(=O)OC1CC2CCC(C1)N2C (configuration not stated) do in these assays?
Pol kappa inh-1: 7.4%[19.4 µM]

What do the screens show for `CN1C(=O)C(Cc2ccc(OCc3ccccc3)cc2)C(=O)N(C)C1=O`?
PI5P4K alpha inh: -6.4; Pol kappa inh-1: 7.2%; Pol beta inh: -0.9%; WRN inhibitor: 8.6%; Pol iota inh: 43.7%; Pol eta inh-1: -5.6%

How did C[n+]1c(-c2ccccc2)c2cc(N)ccc2c2ccc(N)cc21 do in these assays?
PI5P4K alpha inh: -21.9; Pol kappa inh-1: 25.1µM*; Pol beta inh: 25.1µM*; WRN inhibitor: 2.67µM*; Pol iota inh: 8.91µM*; Pol eta inh-1: inconclusive; Pol iota confirm: 16.8*; Pol kappa inh-2: 2.38*; Pol eta inh-2: 67.5*

Results for COc1ccc(/C=C2\C(=O)NC(=S)N(C)C2=O)cc1C ?
PI5P4K alpha inh: -57.3*; Pol kappa inh-1: 50.1µM*; Pol beta inh: 30.3%; WRN inhibitor: 20µM*; Pol iota inh: inconclusive; Pol eta inh-1: 2.82µM*; PGK validate: 4.11µM*

Results for Cc1cc(/C=C2\C(=O)NC(=O)N(Cc3ccccc3Cl)C2=O)c(C)n1-c1ccc(C(=O)O)cc1 ?
PI5P4K alpha inh: -51.6*; Pol kappa inh-1: 50.1µM*; Pol beta inh: 15.8µM*; WRN inhibitor: 56.2µM*; Pol iota inh: 8.91µM*; Pol eta inh-1: 10µM*; Pol iota confirm: 21.2*; Pol eta inh-2: 23.9*

How did O=C1C=C2C=C[C@@H]3C[C@@]2(O1)[C@H]1CCCCN31 do in these assays?
Pol kappa inh-1: -2.3%[60.1 µM]

What do the screens show for `N#CCCN(C(=O)COC(=O)c1ccc2c(c1)NC(=O)CS2)c1ccc2c(c1)OCCO2`?
PI5P4K alpha inh: 0.9; Pol kappa inh-1: -13.5%; Pol beta inh: 4.7%; WRN inhibitor: 6.2%; Pol iota inh: -8.5%; Pol eta inh-1: 4.5%

Results for C[C@@H]1C[C@H](C)C[C@H](C)[C@@H](O)CC(=O)O[C@H]([C@H]2CCC[C@H]2C(=O)O)C/C=C/C=C(/C#N)[C@H](O)[C@@H](C)C1 ?
Pol kappa inh-1: 13.0%[60.1 µM]

What do the screens show for `Cc1ccc(N2C(=O)NC(=O)/C(=C\c3cnc(-c4ccccc4)nc3)C2=O)cc1`?
PI5P4K alpha inh: inconclusive; Pol kappa inh-1: -7.1%; Pol beta inh: 2.9%; WRN inhibitor: inconclusive; Pol iota inh: -3.1%; Pol eta inh-1: -7.1%

Results for CCOc1cccc(N2C(=O)/C(=C/c3ccco3)C(=O)NC2=S)c1 ?
PI5P4K alpha inh: -92.9*; Pol kappa inh-1: 22.4µM*; Pol beta inh: 7.94µM*; WRN inhibitor: 35.5µM*; Pol iota inh: inconclusive; Pol eta inh-1: 3.16µM*; PGK validate: 9.19µM*; Pol iota confirm: 9.47*; Pol eta inh-2: 15.1*

Results for Cc1ccc(N2C(=O)NC(=O)/C(=C/c3ccc(-c4ccc(C(=O)O)c(Cl)c4)o3)C2=O)cc1 ?
PI5P4K alpha inh: inconclusive; Pol kappa inh-1: -91.4%; Pol beta inh: 14.1µM*; WRN inhibitor: inconclusive; Pol iota inh: 20µM*; Pol eta inh-1: 8.91µM*; Pol iota confirm: inconclusive; Pol eta inh-2: 30.1*

Results for NC(=O)c1ccc(N=Cc2c(O)n(Cc3ccco3)c(=O)[nH]c2=O)cc1 ?
PI5P4K alpha inh: -78.8*; Pol kappa inh-1: 50.1µM*; Pol beta inh: inconclusive; WRN inhibitor: 50.1µM*; Pol iota inh: 11.2µM*; Pol eta inh-1: 22.4µM*; PGK validate: 9.19µM*; Pol iota confirm: 29.9*; Pol kappa inh-2: 29.9*; Pol eta inh-2: 47.8*

What do the screens show for `Cc1ccc(/C=C2\C(=O)NC(=S)N(c3cccc(F)c3)C2=O)o1`?
PI5P4K alpha inh: -77.2*; Pol kappa inh-1: 31.6µM*; Pol beta inh: -2.9%; WRN inhibitor: 50.1µM*; Pol iota inh: inconclusive; Pol eta inh-1: 7.08µM*; Pol iota confirm: 33.6*; Pol eta inh-2: 16.9*

How did Cn1cccc1/C=C1/C(=O)NC(=S)N(Cc2ccc(F)cc2)C1=O do in these assays?
PI5P4K alpha inh: -94.4*; Pol kappa inh-1: inconclusive; Pol beta inh: inconclusive; WRN inhibitor: 56.2µM*; Pol iota inh: 20µM*; Pol eta inh-1: 12.6µM*; Pol iota confirm: 21.2*; Pol eta inh-2: 10.7*

How did Cc1sc(-n2c(C)cc(C=C3C(=O)NC(=O)NC3=O)c2C)c(C#N)c1C do in these assays?
PI5P4K alpha inh: 7.1; Pol kappa inh-1: -9.6%; Pol beta inh: 1.3%; WRN inhibitor: -13.2%; Pol iota inh: inconclusive; Pol eta inh-1: -15.9%

What do the screens show for `OC[C@H]1O[C@@H](n2cnc3cc(Cl)c(Cl)cc32)[C@H](O)[C@H]1O`?
Pol kappa inh-1: 10.1%[60.1 µM]

What do the screens show for `Cc1cc(C)cc(N2C(=O)NC(=O)/C(=C\C=C\c3ccco3)C2=O)c1`?
PI5P4K alpha inh: -29.6; Pol kappa inh-1: 39.8µM*; Pol beta inh: 28.2µM*; WRN inhibitor: 50.1µM*; Pol iota inh: 22.4µM*; Pol eta inh-1: 17.8µM*; Pol kappa inh-2: 18.9*; Pol eta inh-2: 30.1*

How did Cc1c(C=C2C(=O)NC(=O)NC2=O)c(=O)n(-c2ccccc2)n1C do in these assays?
PI5P4K alpha inh: -18.2; Pol kappa inh-1: -21.2%; Pol beta inh: -13.2%; WRN inhibitor: -10.1%; Pol iota inh: 162.1%; Pol eta inh-1: -15.5%
